According to PubChem BioAssay AID1159580 (chemical genetic matrix, 2015):
In all, about 5,500 compounds went through this assay and about 2,000 (36%) were called active. About 18% were inconclusive and are not listed. Cut-off read from the data, not from the text of the source: active = normalized growth mostly below about 0.91 (no sharp cut-off); inconclusive = no clear call, values can overlap the other calls; inactive = mostly above about 0.92. Some of the results follow.

Assay: chemical genetic growth profiling, strain panel (AID 1159580);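 note: tested at 20 µM; growth read once vehicle control cultures reached saturation at 30 °C; 1 = growth at the plate median or of vehicle wells; lower values mean less growth of the strain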
Settings: growth OD

Measured: normalized growth

Cn1cnc([N+](=O)[O-])c1Sc1ncnc2nc[nH]c12
inactive: S. cerevisiae deletion strains, locus YKL009W, strain mrt4, stronger effect = lower value 0.983 | S. cerevisiae deletion strains, locus YKL068W, stronger effect = lower value 0.997 | S. cerevisiae deletion strains, locus YKL085W, strain MDH1 (second series), stronger effect = lower value 1 | S. cerevisiae deletion strains, locus YKL085W, strain MDH1, stronger effect = lower value 1 | S. cerevisiae deletion strains, locus YKL160W, strain elf1, stronger effect = lower value 1.04 | S. cerevisiae deletion strains, locus YKL190W, strain CNB1, stronger effect = lower value 1.01 | S. cerevisiae deletion strains, locus YKR001C, strain vps1, stronger effect = lower value 0.988 | S. cerevisiae deletion strains, locus YKR026C, strain gcn3, stronger effect = lower value 1.01 | S. cerevisiae deletion strains, locus YKR091W, strain srl3, stronger effect = lower value 1.01 | S. cerevisiae deletion strains, locus YLL001W, strain dnm1, stronger effect = lower value 1.02 | S. cerevisiae deletion strains, locus YLL026W, stronger effect = lower value 1.03 | S. cerevisiae deletion strains, locus YLL041C, strain sdh2, stronger effect = lower value 1.02 | S. cerevisiae deletion strains, locus YLR027C, strain aat2, stronger effect = lower value 1.02 | S. cerevisiae deletion strains, locus YLR039C, strain RIC1, stronger effect = lower value 1.09 | S. cerevisiae deletion strains, locus YLR058C, strain SHM2, stronger effect = lower value 1.01 | S. cerevisiae deletion strains, locus YLR102C, strain apc9, stronger effect = lower value 0.993 | S. cerevisiae deletion strains, locus YLR113W, strain HOG1, stronger effect = lower value 1.03 | S. cerevisiae deletion strains, locus YLR221C, strain rsa3, stronger effect = lower value 1.01 | S. cerevisiae deletion strains, locus YLR258W, strain gsy2, stronger effect = lower value 1.02 | S. cerevisiae deletion strains, locus YLR262C, strain YPT6 (second series), stronger effect = lower value 0.996 | S. cerevisiae deletion strains, locus YLR262C, strain YPT6, stronger effect = lower value 1.1 | S. cerevisiae deletion strains, locus YLR268W, strain sec22, stronger effect = lower value 0.981 | S. cerevisiae deletion strains, locus YLR320W, strain mms22, stronger effect = lower value 1.01 | S. cerevisiae deletion strains, locus YLR330W, strain CHS5, stronger effect = lower value 1.01 | S. cerevisiae deletion strains, locus YLR342W, strain FKS1 (second series), stronger effect = lower value 1.01 | S. cerevisiae deletion strains, locus YLR342W, strain FKS1, stronger effect = lower value 1.02 | S. cerevisiae deletion strains, locus YLR357W, strain rsc2, stronger effect = lower value 1 | S. cerevisiae deletion strains, locus YLR370C, strain arc18, stronger effect = lower value 1.03 | S. cerevisiae deletion strains, locus YLR371W, strain rom2, stronger effect = lower value 0.984 | S. cerevisiae deletion strains, locus YLR384C, strain iki3, stronger effect = lower value 1.03 | S. cerevisiae deletion strains, locus YLR418C, strain cdc73, stronger effect = lower value 1 | S. cerevisiae deletion strains, locus YML016C, strain PPZ1, stronger effect = lower value 1.02 | S. cerevisiae deletion strains, locus YML032C, strain rad52, stronger effect = lower value 0.989 | S. cerevisiae deletion strains, locus YML120C, strain ndi1, stronger effect = lower value 0.999 | S. cerevisiae deletion strains, locus YML124C, strain tub3, stronger effect = lower value 0.994 | S. cerevisiae deletion strains, locus YMR058W, strain fet3, stronger effect = lower value 1.01 | S. cerevisiae deletion strains, locus YMR078C, strain ctf18, stronger effect = lower value 0.985 | S. cerevisiae deletion strains, locus YMR125W, strain sto1, stronger effect = lower value 1.01 | S. cerevisiae deletion strains, locus YMR129W, stronger effect = lower value 1.01 | S. cerevisiae deletion strains, locus YMR205C, strain PFK2, stronger effect = lower value 1.02 | S. cerevisiae deletion strains, locus YMR223W, strain ubp8, stronger effect = lower value 0.994 | S. cerevisiae deletion strains, locus YMR231W, strain pep5, stronger effect = lower value 1.02 | S. cerevisiae deletion strains, locus YMR263W, strain SAP30, stronger effect = lower value 0.999 | S. cerevisiae deletion strains, locus YMR307W, strain GAS1, stronger effect = lower value 1.11 | S. cerevisiae deletion strains, locus YNL067W, strain RPL9B, stronger effect = lower value 0.99 | S. cerevisiae deletion strains, locus YNL071W, strain lat1, stronger effect = lower value 1.03 | S. cerevisiae deletion strains, locus YNL153C, strain GIM3, stronger effect = lower value 0.995 | S. cerevisiae deletion strains, locus YNL175C, strain NOP13, stronger effect = lower value 1.01 | S. cerevisiae deletion strains, locus YNL183C, strain NPR1, stronger effect = lower value 1 | S. cerevisiae deletion strains, locus YNL197C, strain WHI3, stronger effect = lower value 1 | S. cerevisiae deletion strains, locus YNL209W, strain ssb2, stronger effect = lower value 1.04 | S. cerevisiae deletion strains, locus YNL224C, strain SQS1, stronger effect = lower value 0.966 | S. cerevisiae deletion strains, locus YNL233W, strain BNI4, stronger effect = lower value 1 | S. cerevisiae deletion strains, locus YNL248C, strain rpa49, stronger effect = lower value 1.06 | S. cerevisiae deletion strains, locus YNL250W, strain rad50, stronger effect = lower value 0.99 | S. cerevisiae deletion strains, locus YNL271C, strain bni1, stronger effect = lower value 0.993 | S. cerevisiae deletion strains, locus YNL298W, strain CLA4, stronger effect = lower value 0.995 | S. cerevisiae deletion strains, locus YNL307C, strain MCK1, stronger effect = lower value 0.981 | S. cerevisiae deletion strains, locus YNL322C, strain KRE1 (second series), stronger effect = lower value 1.02 | S. cerevisiae deletion strains, locus YNL322C, strain KRE1, stronger effect = lower value 1.01 | S. cerevisiae deletion strains, locus YNR049C, strain mso1, stronger effect = lower value 1.01 | S. cerevisiae deletion strains, locus YNR052C, strain pop2, stronger effect = lower value 0.99 | S. cerevisiae deletion strains, locus YOL006C, strain TOP1, stronger effect = lower value 1 | S. cerevisiae deletion strains, locus YOL012C, strain htz1 1.34 | S. cerevisiae deletion strains, locus YOL147C, strain pex11, stronger effect = lower value 0.988 | S. cerevisiae deletion strains, locus YOR001W, strain rrp6, stronger effect = lower value 1.01 | S. cerevisiae deletion strains, locus YOR061W, strain CKA2, stronger effect = lower value 1.02 | S. cerevisiae deletion strains, locus YOR069W, strain VPS5, stronger effect = lower value 1.01 | S. cerevisiae deletion strains, locus YOR070C, strain gyp1, stronger effect = lower value 1.03 | S. cerevisiae deletion strains, locus YOR080W, strain dia2, stronger effect = lower value 1.02 | S. cerevisiae deletion strains, locus YOR083W, strain WHI5 (second series), stronger effect = lower value 1.02 | S. cerevisiae deletion strains, locus YOR083W, strain WHI5, stronger effect = lower value 0.98 | S. cerevisiae deletion strains, locus YOR106W, strain vam3, stronger effect = lower value 1.04 | S. cerevisiae deletion strains, locus YOR136W, strain idh2, stronger effect = lower value 0.979 | S. cerevisiae deletion strains, locus YOR144C, strain elg1, stronger effect = lower value 0.987 | S. cerevisiae deletion strains, locus YOR184W, strain ser1, stronger effect = lower value 0.981 | S. cerevisiae deletion strains, locus YOR231W, strain MKK1, stronger effect = lower value 1.06 | S. cerevisiae deletion strains, locus YOR265W, strain rbl2, stronger effect = lower value 1.02 | S. cerevisiae deletion strains, locus YOR270C, strain vph1, stronger effect = lower value 1.05 | S. cerevisiae deletion strains, locus YOR290C, strain snf2, stronger effect = lower value 1.04 | S. cerevisiae deletion strains, locus YOR316C, strain cot1, stronger effect = lower value 0.996 | S. cerevisiae deletion strains, locus YPL051W, strain arl3, stronger effect = lower value 1.04 | S. cerevisiae deletion strains, locus YPL078C, strain atp4, stronger effect = lower value 1.03 | S. cerevisiae deletion strains, locus YPL106C, strain sse1, stronger effect = lower value 1.03 | S. cerevisiae deletion strains, locus YPL240C, strain hsp82, stronger effect = lower value 1.05 | S. cerevisiae deletion strains, locus YPL241C, strain CIN2, stronger effect = lower value 1 | S. cerevisiae deletion strains, locus YPL256C, strain CLN2, stronger effect = lower value 1.05 | S. cerevisiae deletion strains, locus YPR119W, strain clb2, stronger effect = lower value 0.991 | S. cerevisiae deletion strains, locus YPR141C, strain kar3, stronger effect = lower value 0.99 | S. cerevisiae deletion strains, locus YPR163C, strain tif3, stronger effect = lower value 0.981 | S. cerevisiae deletion strains, locus YPR167C, strain met16, stronger effect = lower value 0.989 | S. cerevisiae deletion strains, strain wtn01, stronger effect = lower value 0.988 | S. cerevisiae strains, strain wild type, stronger effect = lower value 1.01
